Source: PubChem BioAssay (NCI)
The panel holds about 83,000 compounds, 20% with a hit somewhere; the sample as a whole holds those more often.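 Single-concentration screen, 48 h exposure, 96-well plates. Endpoint: percent growth. Below 10 = active.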 Active and inactive are the calls of the source.

Assays:
Assay in all cases: NCI-60 one-dose screen, 48 h (100 = growth as untreated, 0 = no growth, -100 = all killed)
Conditions in all cases: 10 µM unless noted
SK-MEL-2 melanoma = system: SK-MEL-2 melanoma
EKVX NSCLC = system: EKVX NSCLC
SN12C renal = system: SN12C renal
UO-31 renal = system: UO-31 renal
TK-10 renal = system: TK-10 renal
CAKI-1 renal = system: CAKI-1 renal
A498 renal = system: A498 renal
CCRF-CEM leukemia = system: CCRF-CEM leukemia
MOLT-4 leukemia = system: MOLT-4 leukemia
SR leukemia = system: SR leukemia
RPMI-8226 leukemia = system: RPMI-8226 leukemia
OVCAR-8 ovarian = system: OVCAR-8 ovarian
OVCAR-4 ovarian = system: OVCAR-4 ovarian
SK-OV-3 ovarian = system: SK-OV-3 ovarian
OVCAR-3 ovarian = system: OVCAR-3 ovarian
HS 578T breast = system: HS 578T breast
NCI/ADR-RES ovarian = system: NCI/ADR-RES ovarian
ACHN renal = system: ACHN renal
OVCAR-5 ovarian = system: OVCAR-5 ovarian
IGROV1 ovarian = system: IGROV1 ovarian

Measured: growth

COc1cc(C2C3=C(COC3=O)Nc3cc4c(cc32)OCO4)cc2c1OCO2 (configuration not stated)
inactive: SK-MEL-2 melanoma 41.6% | EKVX NSCLC 44.6% | SN12C renal 23.4% | UO-31 renal 51% | TK-10 renal 55% | CAKI-1 renal 44.1% | A498 renal 21.3% | MOLT-4 leukemia 12.1% | RPMI-8226 leukemia 21.9% | OVCAR-8 ovarian 14.3% | OVCAR-4 ovarian 51.9% | SK-OV-3 ovarian 12.8% | HS 578T breast 14.6%
active: CCRF-CEM leukemia 8.12% | SR leukemia -0.432% | OVCAR-3 ovarian -45.3% | NCI/ADR-RES ovarian 9.84%

Cn1ncc2c(Sc3ccc(Cl)cc3)ncnc21
inactive: EKVX NSCLC 90.2% | SN12C renal 90.1% | UO-31 renal 71% | TK-10 renal 82.7% | ACHN renal 95.1% | A498 renal 86.3% | MOLT-4 leukemia 95.8% | RPMI-8226 leukemia 48.5% | OVCAR-8 ovarian 101% | OVCAR-5 ovarian 109% | OVCAR-4 ovarian 95.7% | SK-OV-3 ovarian 94.2% | IGROV1 ovarian 87.4% | NCI/ADR-RES ovarian 103%
active: SK-MEL-2 melanoma -13.3%

CC(=O)Nc1ccc(/C=C/C(=O)c2ccccc2)cc1
active: SR leukemia 3.34% | RPMI-8226 leukemia -8.05%
inactive: SK-MEL-2 melanoma 107% | EKVX NSCLC 112% | SN12C renal 87.5% | UO-31 renal 71.3% | TK-10 renal 110% | ACHN renal 95.3% | A498 renal 73.4% | MOLT-4 leukemia 75.5% | OVCAR-8 ovarian 98.4% | OVCAR-5 ovarian 113% | OVCAR-4 ovarian 106% | SK-OV-3 ovarian 101% | IGROV1 ovarian 43% | OVCAR-3 ovarian 57.6% | HS 578T breast 81.7% | NCI/ADR-RES ovarian 103%

C=C1CCC2C3(C)COC(c4ccccc4)OC3CCC2(C)C1/C=C/C1=CCOC1=O (configuration not stated)
active: CCRF-CEM leukemia -46.7% | RPMI-8226 leukemia -36.8%
inactive: SK-MEL-2 melanoma 51.3% | EKVX NSCLC 96.1% | SN12C renal 24% | UO-31 renal 52.6% | TK-10 renal 61.3% | ACHN renal 71.3% | A498 renal 106% | MOLT-4 leukemia 45.5% | OVCAR-8 ovarian 32.9% | OVCAR-5 ovarian 78.7% | OVCAR-4 ovarian 50% | SK-OV-3 ovarian 72.4% | IGROV1 ovarian 30.6% | NCI/ADR-RES ovarian 26.2%

ClC(Cl)c1nc(-c2cccnc2)n2nc(-c3ccccc3)cc2n1
active: ACHN renal -5.02% | OVCAR-5 ovarian 7.66% | OVCAR-4 ovarian 9.31% | OVCAR-3 ovarian -47.5% | NCI/ADR-RES ovarian -11.2%
inactive: SK-MEL-2 melanoma 87.6% | EKVX NSCLC 15.1% | SN12C renal 41.7% | UO-31 renal 59.9% | TK-10 renal 27.3% | A498 renal 58.5% | MOLT-4 leukemia 15% | SR leukemia 13.4% | RPMI-8226 leukemia 33.2% | OVCAR-8 ovarian 27.7% | IGROV1 ovarian 13.9% | HS 578T breast 51.6%

Cc1nn(-c2ccc(Cl)cc2)c2ncnc(N/N=C/c3cccc([N+](=O)[O-])c3)c12
active: OVCAR-3 ovarian 8.17%
inactive: SK-MEL-2 melanoma 99% | EKVX NSCLC 84% | SN12C renal 101% | UO-31 renal 72.3% | TK-10 renal 93.3% | ACHN renal 108% | A498 renal 85.5% | CCRF-CEM leukemia 20.5% | SR leukemia 51.3% | RPMI-8226 leukemia 66.3% | OVCAR-8 ovarian 99.7% | OVCAR-5 ovarian 106% | OVCAR-4 ovarian 94.5% | SK-OV-3 ovarian 104% | IGROV1 ovarian 94.7% | HS 578T breast 99.3% | NCI/ADR-RES ovarian 105%

c1ccc(-c2nnc(-c3ccccn3)s2)nc1
inactive: SK-MEL-2 melanoma 104% | EKVX NSCLC 79.6% | SN12C renal 114% | UO-31 renal 76.3% | TK-10 renal 123% | CAKI-1 renal 50.1% | A498 renal 117% | CCRF-CEM leukemia 80.8% | SR leukemia 96.7% | RPMI-8226 leukemia 54.8% | OVCAR-8 ovarian 94% | OVCAR-5 ovarian 92.2% | OVCAR-4 ovarian 91.5% | SK-OV-3 ovarian 95.2% | IGROV1 ovarian 80.7% | OVCAR-3 ovarian 95.5% | HS 578T breast 142% | NCI/ADR-RES ovarian 83%

COc1ccc(S(=O)(=O)NCCCNc2nccc(-c3c(-c4cccc([N+](=O)[O-])c4)nc4sccn34)n2)cc1
inactive: SK-MEL-2 melanoma 41.4% | EKVX NSCLC 57.2% | SN12C renal 42.8% | UO-31 renal 19.7% | TK-10 renal 89.1% | ACHN renal 33.8% | A498 renal 46.2% | CCRF-CEM leukemia 18.7% | SR leukemia 53.5% | RPMI-8226 leukemia 11.5% | OVCAR-8 ovarian 29.8% | OVCAR-5 ovarian 98.7% | OVCAR-4 ovarian 29.2% | SK-OV-3 ovarian 89.6% | IGROV1 ovarian 40.1% | OVCAR-3 ovarian 41.2% | HS 578T breast 65.9% | NCI/ADR-RES ovarian 22.9%

COc1ccc2c(c1)OC1=C(C(=O)OC1)C2c1cc(OC)c2c(c1)OCO2 (configuration not stated)
inactive: SK-MEL-2 melanoma 43.2% | EKVX NSCLC 51.2% | SN12C renal 23.8% | UO-31 renal 41.6% | TK-10 renal 47.3% | CAKI-1 renal 42.7% | A498 renal 24.2% | CCRF-CEM leukemia 16.3% | RPMI-8226 leukemia 28.3% | OVCAR-8 ovarian 20.2% | OVCAR-4 ovarian 39.8% | IGROV1 ovarian 21.1% | HS 578T breast 14.9% | NCI/ADR-RES ovarian 13.6%
active: MOLT-4 leukemia 5.79% | SR leukemia -7% | SK-OV-3 ovarian 8.55% | OVCAR-3 ovarian -51.3%

NC(N)=Nc1nc2ccccc2o1
inactive: SK-MEL-2 melanoma 133% | EKVX NSCLC 109% | SN12C renal 110% | UO-31 renal 99.9% | TK-10 renal 129% | ACHN renal 96.6% | A498 renal 89.5% | CCRF-CEM leukemia 80.1% | MOLT-4 leukemia 95.4% | RPMI-8226 leukemia 58.2% | OVCAR-8 ovarian 110% | OVCAR-5 ovarian 110% | OVCAR-4 ovarian 110% | SK-OV-3 ovarian 107% | IGROV1 ovarian 102% | NCI/ADR-RES ovarian 95.1%

COc1ccc(CNCCCN2C(=O)c3ccc4c5c(ccc(c35)C2=O)C(=O)N(CCCNCCCCNCCCN)C4=O)c(OC)c1OC
inactive: EKVX NSCLC 48.7% | UO-31 renal 51.4% | TK-10 renal 25.7% | CAKI-1 renal 56.1% | A498 renal 80% | CCRF-CEM leukemia 16.5% | MOLT-4 leukemia 14.4% | RPMI-8226 leukemia 39.7% | SK-OV-3 ovarian 51.7% | HS 578T breast 73.1% | NCI/ADR-RES ovarian 60.7%
active: SK-MEL-2 melanoma -36.5% | SN12C renal -54.6% | OVCAR-8 ovarian 4.39% | OVCAR-4 ovarian -48.3% | IGROV1 ovarian -4.4% | OVCAR-3 ovarian 3.29%

COc1cc(C2C3=C(COC3=O)Nc3cc4c(cc32)CCC4)cc2c1OCO2 (configuration not stated)
inactive: SK-MEL-2 melanoma 54.4% | EKVX NSCLC 45.4% | SN12C renal 30.9% | UO-31 renal 53.5% | TK-10 renal 67.4% | CAKI-1 renal 37.2% | A498 renal 25.6% | CCRF-CEM leukemia 10.3% | MOLT-4 leukemia 19.6% | RPMI-8226 leukemia 23.2% | OVCAR-8 ovarian 24.5% | OVCAR-4 ovarian 43.5% | SK-OV-3 ovarian 17.4% | IGROV1 ovarian 23.2% | HS 578T breast 28.4%
active: SR leukemia 5.8% | OVCAR-3 ovarian -47.9% | NCI/ADR-RES ovarian -16.6%

COc1ccc(/C=C(\C#N)c2cc(OC)c3c(c2)OCO3)cc1
inactive: SK-MEL-2 melanoma 43.6% | EKVX NSCLC 50.4% | SN12C renal 23.8% | UO-31 renal 39.9% | TK-10 renal 49.6% | CAKI-1 renal 40.7% | A498 renal 35.5% | CCRF-CEM leukemia 14.7% | RPMI-8226 leukemia 28.6% | OVCAR-8 ovarian 24.3% | OVCAR-4 ovarian 39% | IGROV1 ovarian 16.3% | HS 578T breast 28.5%
active: MOLT-4 leukemia 7.91% | SR leukemia 1.82% | SK-OV-3 ovarian 8.7% | OVCAR-3 ovarian -42.7% | NCI/ADR-RES ovarian 7.74%

COc1ccc2c(c1)[nH]c(=O)c1c3cc(C)c(C)cc3cn21
active: SK-MEL-2 melanoma -4.76% | SN12C renal -43.6% | UO-31 renal -31.4% | TK-10 renal -34% | MOLT-4 leukemia -10.9% | RPMI-8226 leukemia -32.2% | OVCAR-8 ovarian -27.5% | IGROV1 ovarian -21.7% | NCI/ADR-RES ovarian 8.27%
inactive: EKVX NSCLC 35.4% | ACHN renal 17.5% | A498 renal 42% | SR leukemia 31.9% | OVCAR-5 ovarian 28.8% | OVCAR-4 ovarian 42.4% | SK-OV-3 ovarian 43.3%

Clc1ccccc1-c1nc2ccccc2[nH]1
inactive: SK-MEL-2 melanoma 116% | EKVX NSCLC 90.3% | SN12C renal 116% | UO-31 renal 95.1% | TK-10 renal 121% | CAKI-1 renal 77.5% | A498 renal 110% | CCRF-CEM leukemia 91% | MOLT-4 leukemia 110% | SR leukemia 116% | RPMI-8226 leukemia 74% | OVCAR-8 ovarian 106% | OVCAR-5 ovarian 54.4% | OVCAR-4 ovarian 96.9% | SK-OV-3 ovarian 103% | IGROV1 ovarian 108% | OVCAR-3 ovarian 102% | HS 578T breast 113%
active: NCI/ADR-RES ovarian -4.71%

N[C@@H]1CCN(C(=O)c2cc3cc(Cl)c(F)c(F)c3[nH]2)C1
inactive: SK-MEL-2 melanoma 99.4% | EKVX NSCLC 86.9% | SN12C renal 90.6% | UO-31 renal 63.4% | TK-10 renal 101% | ACHN renal 90.9% | CCRF-CEM leukemia 102% | MOLT-4 leukemia 94.7% | SR leukemia 88.3% | RPMI-8226 leukemia 96% | OVCAR-8 ovarian 96.3% | OVCAR-5 ovarian 90.3% | OVCAR-4 ovarian 96.5% | SK-OV-3 ovarian 89.3% | IGROV1 ovarian 80.7% | OVCAR-3 ovarian 97.6% | HS 578T breast 87.5% | NCI/ADR-RES ovarian 103%
